Nrf2 activator – Nrf2 pathway activation | AREc32 ARE-luciferase reporter (MCF7-derived line), luminescence, 24 h | Potency, µM (doses to about 46.1 µM), for inactives: top-dose activation, usual class: activators | 410,000 compounds, 0.31% hits | AID 624171; note: potency is the fitted concentration of half-maximal effect; % of control where 0% means no effect; nearly all actives have a fitted effect of over 65% in size
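Luciferase luminescence (Steady-Glo, 30 min at room temperature) served as the read-out of ARE activation in AREc32 cells treated with compounds for 24 hr at 37 deg C.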
ELG1 repair inh – ELG1-dependent DNA repair inhibition; HEK293T ELG1-luciferase reporter, luminescence, 16 h; DNA damage induced by 5-fluorouridine; Potency, µM (doses to about 46.1 µM), without a hit: at the top dose activity change, negative = inhibition, most hits filed as inhibitors; 330,000 compounds, 2.3% hits; AID 504467; note: potency is the fitted concentration of half-maximal effect; % is set by controls: 0 for no effect and ±100 for the full control effect; nearly all actives have a fitted effect of over 55% in size
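Quantitative HTS, concentration-response format. 2,000 cells/well co-treated with 5-fluorouridine and compound, 16 hr in 5% CO2 at 37 °C; ONE-Glo luminescence read after 30 min.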
BRCA1 expr act – activators of BRCA1 expression | MCF7-BRCA1-FFLuc reporter, luminescence, 48 h; response scale: scaled: vehicle 0%, 10 µM genistein 100% | Potency, µM (titrated, usually from 46.1 µM), for the others: at the highest dose activation, actives largely listed as activators | 380,000 compounds, 1.1% hits | AID 624202; note: potency is the fitted concentration of half-maximal effect; nearly all actives have a fitted effect of over 80% in size
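First, MCF7-BRCA1-FFLuc cells (2000/well) attach for 2 h; next, compounds are pin-added and incubated 48 h at 37 °C; finally, luciferase reagent is added and luminescence read after 15 min.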
IL2 activator – activators of IL-2; IL-2 activation reporter assay, cell-based qHTS; stimulated with anti-CD3/CD4/CD28 beads; in transgenic mouse T cells; activation, % (series mostly up to about 46 µM); 360,000 compounds, 0.065% hits; AID 652025; in the data active = activation above about 50%; inconclusive = mostly about 30% to 49%; note: 0% is about no effect
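EGFP and DsRed fluorescence is measured by plate cytometry in unstimulated transgenic mouse T cells exposed to compound for 60 minutes, then stimulated 18 hours at 37 degrees C with anti-CD3/anti-CD4 beads plus anti-CD28.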
Starred values were filed as active, the others as inactive; ? = inconclusive; · = not tested or not shown; [ ] = another dose, or the depositor's remark. An excerpt weighted towards active compounds, which were near 3.1% of everything screened. Unless noted, calls come from the whole dose curve; as a rule, active = well fitted curve in the direction sought with a large enough effect; inconclusive = small, poorly fitted or top-dose-only effect, or another doubt; inactive = no such curve, though single readings can be large; an effect the other way counts as inactive or inconclusive.

SMILES	Nrf2 activator	ELG1 repair inh	BRCA1 expr act	IL2 activator
CCCCn1cnc2c(SCCc3ccccc3)nc(N)nc21	2%	·	61%	0
Cn1c(SCc2ccccc2)nnc1-c1cccs1	2%	?	?	0
CC1CCCN(C(=O)c2ccc([N+](=O)[O-])o2)C1 (centres undefined)	?	-9%	-9%	-3
CCOC(=O)C1CCCN(CC(=O)Nc2c(C(=O)OC)[nH]c3ccc(Cl)cc23)C1 (centres undefined)	1%	21µM*	-32%	1
CC(=O)N1c2ccc(S(=O)(=O)N3CCCCCC3)cc2CC1C(=O)NCc1ccccc1F (centres undefined)	-1%	·	0%	·
O=C1c2ccccc2C(=O)N1CCCCSc1nc2ccccc2c(=O)n1CCCN1CCOCC1	0%	21µM*	-14%	0
COc1cc2c(cc1OC)C(c1cc(-c3cc(Cl)ccc3Cl)oc1C)=NCC2	·	·	-24%	·
CSc1nccc(-c2cc(Cl)sc2Cl)n1	11µM*	4%	-38%	1
Cc1ccc(CNC(=O)CSc2nc3ccsc3c(=O)n2-c2ccc(C(=O)O)cc2)cc1	-1%	·	·	·
NC(=O)c1cc2c3ccccc3ccn2c1-c1ccccc1	10µM*	?	-33%	-1
Cc1ccc(/C=C2\Sc3ccccc3C2=O)s1	11µM*	?	-27%	-2
O=C(Oc1cc2oc(=O)cc(-c3ccccc3)c2cc1Cl)C1CCCCC1	0%	16µM*	15%	3
O=C(Nc1cccc(S(=O)(=O)N2CCCCCC2)c1)c1cc(=O)c2ccccc2o1	9%	12µM*	-47%	-1
CCOc1ccc(N=c2scc(-c3ccccc3)n2CCO)cc1	1%	?	8%	-4
COc1ccc(CCNC(=O)C(=O)NCC2CCCN2S(=O)(=O)c2ccc(OC)cc2)cc1 (centres undefined)	-1%	21µM*	-15%	1
O=C(NCCc1c[nH]c2ccccc12)C(=O)NCC1OCCCN1S(=O)(=O)c1cc(F)ccc1F (centres undefined)	5%	21µM*	-15%	-2
CC(=O)N1CCc2cc(Br)cc(S(=O)(=O)CCC(=O)N3CCN(c4ccccc4Cl)CC3)c21	0%	·	3%	·
COc1ccccc1NC(=O)C1=C(C)Nc2nc(SCc3ccccc3)nn2C1c1cccnc1 (centres undefined)	0%	·	-5%	·
COc1ccc(Cl)cc1NC(=O)CN1CCC(n2nnc3cc(C)ccc32)CC1	3%	21µM*	-74%	-3
O=C(c1ccc2nc(Cc3ccccc3F)oc2c1)N1CCCC1	17%	?	5.6µM*	-2
CCOc1ccc(/C=N/NC(=O)c2ccoc2C)cc1OC	3%	?	10µM*	1
COc1cccc(N2CC(NC(=O)C3CC3)CC2=O)c1 (centres undefined)	0%	·	·	·
CC(N=c1ccccn1C(=O)Nc1ccc(Cl)cc1)c1ccco1 (centres undefined)	1%	27%	10µM*	2
Cc1ccc(-n2cnc3c(sc4nccc(N(C)C)c43)c2=O)cc1	0%	10µM*	?	0
COc1ccc(S(=O)(=O)Nc2ccc(O)c3ccccc23)cc1	-2%	9.2µM*	-82%	0
SMILES	Nrf2 activator	ELG1 repair inh	BRCA1 expr act	IL2 activator
Cn1c(=O)c2sccc2n2c(CCC(=O)NCc3ccccc3)nnc12	-1%	·	·	·
c1csc(-c2nc(-c3ccc(-c4ccon4)s3)no2)c1	5.6µM*	?	?	0
O=c1oc(-c2cccs2)nc2sc3c(c12)CCCCC3	0%	?	10µM*	-1
COc1ccc(C2CC(=O)C3=C(C2)NC(C)=C(C(=O)Nc2ccccc2C)C3c2coc3ccc(C)cc3c2=O)cc1OC (centres undefined)	-1%	5.8µM*	-34%	-2
O=C(Nc1cccc2ccccc12)c1ccc([N+](=O)[O-])s1	?	16µM*	-81%	-2
COc1ccc(C(=O)C(=O)N2CCC(c3ccccc3)CC2)cn1	·	·	·	0
Cc1c(C(=O)Nc2cccc(F)c2)oc2c1-c1nn(Cc3c(F)cccc3Cl)cc1CC2	4%	·	·	·
COC(=O)c1sc(S(=O)(=O)NCC(=O)O)c(C(=O)OC)c1C	0%	3%	0%	0
CCN(CC(=O)Nc1ccccc1OC)Cc1csc(CC(=O)Nc2ccc(C)cc2)n1	6%	9.2µM*	-52%	-1
COC(=O)[C@]12CCCCC=C1N(Cc1ccc(Cl)cc1Cl)C(=O)[C@H](CC(=O)N1CCSCC1)C2	5%	·	-10%	1
CCc1cccc(NC(=O)Cn2c(=O)n(CC(=O)NCCc3ccccc3)c(=O)c3ccccc32)c1	0%	·	-7%	·
O=C(Nc1nnc(C2CC2)o1)c1ccc(S(=O)(=O)N2CCCc3ccccc32)cc1	-2%	7.3µM*	-58%	-4
COc1ccc(Cl)cc1N1C(=O)/C(=C\c2sccc2C)N=C1SCC(=O)NC1CC1	8%	16µM*	-70%	-1
Cc1ccc(NC(=O)Cc2nc(COC(=O)c3c(F)cccc3Cl)cs2)cc1	1%	18µM*	-3%	-2
CCCCCc1ccc(-c2cn(Cc3ccc(C)cc3)nn2)cc1	0%	3%	0%	-1
Cc1ccccc1C(=O)NC(=S)Nc1sc2c(c1C#N)CCC(C)C2 (centres undefined)	-1%	?	7%	-1
Cc1ccc(C)c2[nH]c(=O)c(CN(CCN3CCCC3)C(=O)Nc3cccc(Cl)c3)cc12	21%	15µM*	-48%	0
CCc1ccc(NC(=O)CC2C(=O)N(c3cccc(OC)c3)C(=O)N2Cc2ccc(F)cc2)cc1 (centres undefined)	0%	·	·	·
CCOc1ccc(-c2nonc2NC(=O)c2oc3c(C)c(C)ccc3c2C)cc1OCC	0%	·	·	·
NC(=O)c1ccsc1NC(=O)COC(=O)c1ccc(Cl)cc1	0%	-28%	-5%	0
O=C(NCCc1ccccc1)C1(c2cccs2)CCOCC1	0%	·	·	·
O=C(NCc1cccc(Br)c1)c1ccc(-n2cnc3cccnc32)cc1	0%	·	·	·
CC(=O)Nc1ccc(SCC(=O)c2c(N)n(Cc3ccccc3)c(=O)n(C)c2=O)cc1	0%	?	-13%	1
CCc1c(C)nc2ncnn2c1N1CCC(C(=O)Nc2ccccc2)CC1	-1%	21µM*	-28%	-2
Cc1nn2c(NCc3ccccn3)c3c(nc2c1-c1ccccc1)CCC3	0%	10µM*	-69%	-4
SMILES	Nrf2 activator	ELG1 repair inh	BRCA1 expr act	IL2 activator
Cc1ccc(-n2c(=O)c3c4c(sc3n(CC(=O)c3ccc(Cl)cc3)c2=O)CCC4)cc1C	-1%	·	·	·
Cc1cccc(N2CCN(C(=O)c3cc4cc(F)ccc4[nH]3)CC2)c1C	7.1µM*	?	-62%	-1
CN1/C(=C\C(=O)c2cccc(S(=O)(=O)N3CCCCC3)c2)C(C)(C)c2ccccc21	1%	18µM*	-40%	-2
COc1ccc(CN2CC(=O)N(c3ccc(C)c(C)c3)C2=S)cc1OC	7%	16µM*	-29%	-1
CCn1c(SCC(=O)Nc2nc(-c3ccccc3)cs2)nnc1-c1ccccc1O	6%	21µM*	-47%	2
COc1ccc(Cc2c(-c3ccccc3)nc3c4ccccc4ccn23)c(C)c1	5µM*	·	-35%	3

Assay outcomes (PubChem BioAssay)
